In PubChem BioAssay (NCI) one finds growth data, which are given here for eight compounds.

Several values for one entry are separate records, joined by “and”; a condition that tells them apart may be missing. Equal entries are not always repeated. The panel holds about 83,000 compounds, 20% with a hit somewhere; the sample as a whole holds those more often.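 The endpoint reported here, percent growth, reads 100 for growth as untreated, 0 for no net growth and -100 for all cells dead.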 Some compounds were tested as several samples or in several runs, with calls that do not always agree. Activity calls are given as the source filed them. Rule for the calls: active = growth percent below 10; inactive = the rest.

What all share (assay): NCI-60 one-dose screen, 48 h (100 = growth as untreated, 0 = no growth, -100 = all killed)
What all share (settings): 10 µM unless noted

For experiment [1], the system named is HCT-15 colon.
For experiment [2], the system named is SNB-75 CNS.
Experiment [3] relates to SNB-19 CNS.
Experiment [4] relates to U251 CNS.
The test system of experiment [5] is PC-3 prostate.
The subject of experiment [6] is SK-MEL-5 melanoma.
Experiment [7] deals with UACC-62 melanoma.
For experiment [8], the system named is LOX IMVI melanoma.
Experiment [9] deals with SK-MEL-28 melanoma.
Experiment [10] relates to SK-MEL-2 melanoma.
Experiment [11] deals with EKVX NSCLC.
Experiment [12] concerns SN12C renal.
Experiment [13] relates to UO-31 renal.
Experiment [14] has as its system TK-10 renal.
The test system of experiment [15] is ACHN renal.
The subject of experiment [16] is CAKI-1 renal.
The test system of experiment [17] is A498 renal.
Experiment [18] deals with CCRF-CEM leukemia.
Experiment [19] deals with MOLT-4 leukemia.
The subject of experiment [20] is HT29 colon.

`COc1ccc(-c2ncnc3c2ncn3C/C=C/CCl)cc1`: the growth in experiment [1] was 61% (inactive) and 81.2% (inactive); in experiment [2], 128% (inactive) and 105% (inactive); in [3], 87.8% (inactive) and 78.5% (inactive); in experiment [4] it was 64.2% (inactive) and 77.3% (inactive); in [5], 83.8% (inactive) and 87% (inactive); in [6], 85.7% (inactive) and 82.4% (inactive). The growth was 76.6% (inactive) and 74% (inactive) in experiment [7]; 54.2% (inactive) and 70.1% (inactive) in experiment [8]; 98.4% (inactive) and 98.9% (inactive) in [9]; 68.6% (inactive) and 59.2% (inactive) in experiment [10]; 108% (inactive) and 106% (inactive) in experiment [11]; 83.6% (inactive) and 79.6% (inactive) in [12]. Further, the growth in experiment [13] was 60.3% (inactive) and 85.8% (inactive); in [14], 86.3% (inactive) and 95.3% (inactive); in experiment [15] it was 59.4% (inactive) and 79.3% (inactive); in experiment [16], 70.8% (inactive) and 90.8% (inactive); in experiment [17], 68.4% (inactive) and 85.6% (inactive); in [18], 63.2% (inactive) and 56.7% (inactive). Further, the growth in [19] is 48.9% (inactive).

For the compound `Cc1nn(-c2ccccc2)nc1C(=O)Nc1ccccc1C(=O)NCC1CC1`, the growth is 87.5% (inactive) and 71.2% (inactive) in experiment [1]; 121% (inactive) and 4.66% (active) in experiment [2]; 122% (inactive) and 54.3% (inactive) in experiment [3]; 73.3% (inactive) in experiment [4]; 85.2% (inactive) and 78.2% (inactive) in [5]; 95.7% (inactive) and 93.5% (inactive) in experiment [6]. Besides, the growth in [7] is 86.4% (inactive) and 88.3% (inactive); in experiment [8] it was 86.9% (inactive); in experiment [9] it was 104% (inactive) and 95.8% (inactive); in experiment [10], 117% (inactive) and 103% (inactive); in experiment [11], 79.4% (inactive); in experiment [12] it was 89.2% (inactive) and 45.2% (inactive). The growth is 95.5% (inactive) and 57.1% (inactive) in experiment [13]; 83.5% (inactive) in [14]; 91.8% (inactive) and 19.9% (inactive) in [15]; 97.6% (inactive) and 37.7% (inactive) in experiment [16]; 107% (inactive) and 92.8% (inactive) in experiment [17]; 86.8% (inactive) in experiment [18]. The growth in [19] was 103% (inactive) and 75.6% (inactive).

On to `Nc1ncnc2c1ncn2C1CC(O)C(CO)O1` (configuration not stated), for which the growth in experiment [1] is 107% (inactive) and 111% (inactive); in [20] it was 109% (inactive) and 115% (inactive); in [3], 107% (inactive) and 103% (inactive); in experiment [4], 102% (inactive) and 100% (inactive); in [5] it was 110% (inactive) and 102% (inactive); in experiment [6], 115% (inactive) and 108% (inactive). In addition, the growth in experiment [7] was 104% (inactive) and 105% (inactive); in [8] it was 103% (inactive) and 105% (inactive); in experiment [9] it was 123% (inactive) and 115% (inactive); in [10] it was 37.6% (inactive) and 100% (inactive); in [11], 100% (inactive) and 118% (inactive); in [12], 105% (inactive) and 104% (inactive). The growth in experiment [13] is 89% (inactive) and 88.8% (inactive); in [15], 110% (inactive) and 120% (inactive); in [16], 103% (inactive) and 100% (inactive); in [18], 114% (inactive) and 99.2% (inactive); in [19], 114% (inactive) and 92.3% (inactive).

Turning to `COc1c(/C(C)=N/N=c2sc(C(C)=O)nn2-c2ccc(Cl)cc2)c(Oc2ccccc2)c(OC)c2occc12`, the growth in experiment [1] was 102% (inactive) and 92.6% (inactive); in experiment [2], 80.6% (inactive) and 90.1% (inactive); in [3] it was 96.1% (inactive) and 98.1% (inactive); in experiment [4] it was 99.5% (inactive) and 97.2% (inactive); in experiment [5], 102% (inactive) and 88% (inactive); in [6], 100% (inactive) and 103% (inactive). Moreover, the growth in [7] is 96.1% (inactive) and 84.7% (inactive); in experiment [8] it was 91.8% (inactive) and 96% (inactive); in experiment [9], 112% (inactive); in [10], 111% (inactive) and 114% (inactive); in experiment [11], 93.1% (inactive) and 99.8% (inactive); in experiment [12], 104% (inactive) and 98.8% (inactive). In addition, the growth in experiment [13] was 75.8% (inactive) and 72.3% (inactive); in [14], 124% (inactive) and 118% (inactive); in experiment [15], 109% (inactive) and 101% (inactive); in [16], 82% (inactive) and 64.5% (inactive); in [17], 100% (inactive) and 77.1% (inactive); in experiment [18], 106% (inactive). For the same compound, in experiment [19], the growth was 103% (inactive) and 89.3% (inactive).

Regarding `OCCN1CCN(CCCN2c3ccccc3Sc3ccc(Cl)cc32)CC1`, the growth is 49.6% (inactive) and 80.8% (inactive) in experiment [1]; 59.8% (inactive) and 45.6% (inactive) in experiment [2]; 75.6% (inactive) and 100% (inactive) in experiment [3]; 58.2% (inactive) and 73.1% (inactive) in experiment [4]; 47.7% (inactive) and 67% (inactive) in experiment [5]; 50.4% (inactive) in [6]. Besides, the growth in [7] is -64.3% (active) and 23.5% (inactive); in [8], 29.4% (inactive) and 69.6% (inactive); in [9], -33.9% (active) and 56.1% (inactive); in experiment [10], 46.5% (inactive) and 74.9% (inactive); in experiment [11], 66.8% (inactive); in experiment [12], 50.2% (inactive) and 72.8% (inactive). The growth in experiment [13] is 36.1% (inactive) and 45.1% (inactive); in experiment [14], 47.8% (inactive) and 75.4% (inactive); in experiment [15], 62.3% (inactive) and 76.1% (inactive); in experiment [16] it was 47.9% (inactive) and 68.8% (inactive); in experiment [17], 58.4% (inactive) and 77.8% (inactive); in experiment [18] it was 40.6% (inactive) and 55.9% (inactive). Besides, in experiment [19], the growth was 47.9% (inactive) and 53.3% (inactive).

In the case of `NS(=O)(=O)c1cc2c(cc1Cl)NC(C(Cl)Cl)NS2(=O)=O` (configuration not stated), the growth in [1] is 95.3% (inactive) and 101% (inactive); in [2], 77.7% (inactive) and 114% (inactive); in experiment [3] it was 104% (inactive) and 105% (inactive); in [4], 86.5% (inactive) and 104% (inactive); in [5] it was 99% (inactive) and 99.8% (inactive); in experiment [6] it was 99.7% (inactive) and 102% (inactive). In addition, the growth is 103% (inactive) in experiment [7]; 98.6% (inactive) and 99.9% (inactive) in experiment [8]; 99.8% (inactive) and 115% (inactive) in experiment [9]; 104% (inactive) and 135% (inactive) in experiment [10]; 89.3% (inactive) and 110% (inactive) in experiment [11]; 93.2% (inactive) and 103% (inactive) in experiment [12]. In addition, the growth was 90.7% (inactive) and 87.4% (inactive) in experiment [13]; 98.5% (inactive) and 121% (inactive) in [14]; 96.7% (inactive) and 92.4% (inactive) in experiment [15]; 98.8% (inactive) and 95.4% (inactive) in experiment [16]; 97.6% (inactive) and 96.2% (inactive) in experiment [17]; 89.2% (inactive) and 92.5% (inactive) in experiment [18]. In experiment [19], the growth is 95.1% (inactive) and 92.4% (inactive).

For `Nc1cc(-c2cccc(OC(F)(F)F)c2)nc2ccc(N3CCCC3)cc12`, the growth in [1] was 7.95% (active) and 7.96% (active) and 7.69% (active); in experiment [20] it was 1.32% (active) and 5.14% (active) and -8.94% (active); in experiment [3] it was 31% (inactive) and 30.5% (inactive) and 23% (inactive); in experiment [4], -3.82% (active) and 5.25% (active) and 1.38% (active); in [5], 20.5% (inactive) and 22.2% (inactive) and 18.3% (inactive); in experiment [6] it was -41.1% (active) and -39.4% (active) and -14.8% (active). Also, the growth was 8.8% (active) and 27.2% (inactive) and 38.7% (inactive) in [7]; -57.4% (active) and 37.1% (inactive) and 52.9% (inactive) in experiment [9]; 11.9% (inactive) and 37.9% (inactive) and 12.2% (inactive) in [10]; 30.1% (inactive) and 29.9% (inactive) and 38.4% (inactive) in experiment [11]; -6.86% (active) and 12.7% (inactive) and 14.1% (inactive) in experiment [13]; 46.7% (inactive) and 44.3% (inactive) and 40.9% (inactive) in experiment [14]. The growth was 27.4% (inactive) and 28.9% (inactive) and 26.3% (inactive) in experiment [15]; 30.7% (inactive) and 35.3% (inactive) and 41.7% (inactive) in experiment [16]; 19.9% (inactive) and 22.5% (inactive) and -7.01% (active) in experiment [17]; -15.1% (active) and 2.73% (active) and 4.3% (active) in [18]; 10.7% (inactive) and 12.7% (inactive) and 12.8% (inactive) in [19].

Consider `Clc1ccc(NC(Nc2ccc(Cl)cc2)C(Cl)(Cl)Cl)cc1`, for which the growth is 65.6% (inactive) and 88.7% (inactive) in experiment [1]; 101% (inactive) and 98.4% (inactive) in [20]; 104% (inactive) and 112% (inactive) in experiment [3]; 95% (inactive) and 110% (inactive) in experiment [4]; 91.9% (inactive) in experiment [5]; 91.3% (inactive) and 85.3% (inactive) in experiment [6]. Besides, the growth in experiment [7] was 9.46% (active) and 62.8% (inactive); in [8], 74.5% (inactive); in [9] it was 105% (inactive) and 114% (inactive); in [10] it was 85.6% (inactive) and 95.8% (inactive); in experiment [11], 85.7% (inactive) and 99.3% (inactive); in experiment [12] it was 84% (inactive) and 111% (inactive). Moreover, the growth in experiment [13] is 25.5% (inactive) and 75.1% (inactive); in experiment [14], 110% (inactive) and 92.3% (inactive); in experiment [15] it was 41.6% (inactive); in experiment [16] it was 66% (inactive); in experiment [18], 95% (inactive); in experiment [19], 70.3% (inactive) and 89.5% (inactive).
